From article PMC4336329 (PLoS ONE, 2015)
In all, about 310,000 compounds went through this assay and about 14,000 (4.5%) showed an effect of 50% or more. Effects have a minus sign here. Only a selection was taken, and strong results are over-represented in it overall.

Each compound was assayed against human ether-à-go-go-related gene (hERG) potassium channel (human, UniProt Q12809) (assay: primary screen, population patch clamp on CHO cells stably expressing hERG; higher = less effect of the substance).
Sequence of human ether-à-go-go-related gene (hERG) potassium channel (Q12809 whole entry, looked up): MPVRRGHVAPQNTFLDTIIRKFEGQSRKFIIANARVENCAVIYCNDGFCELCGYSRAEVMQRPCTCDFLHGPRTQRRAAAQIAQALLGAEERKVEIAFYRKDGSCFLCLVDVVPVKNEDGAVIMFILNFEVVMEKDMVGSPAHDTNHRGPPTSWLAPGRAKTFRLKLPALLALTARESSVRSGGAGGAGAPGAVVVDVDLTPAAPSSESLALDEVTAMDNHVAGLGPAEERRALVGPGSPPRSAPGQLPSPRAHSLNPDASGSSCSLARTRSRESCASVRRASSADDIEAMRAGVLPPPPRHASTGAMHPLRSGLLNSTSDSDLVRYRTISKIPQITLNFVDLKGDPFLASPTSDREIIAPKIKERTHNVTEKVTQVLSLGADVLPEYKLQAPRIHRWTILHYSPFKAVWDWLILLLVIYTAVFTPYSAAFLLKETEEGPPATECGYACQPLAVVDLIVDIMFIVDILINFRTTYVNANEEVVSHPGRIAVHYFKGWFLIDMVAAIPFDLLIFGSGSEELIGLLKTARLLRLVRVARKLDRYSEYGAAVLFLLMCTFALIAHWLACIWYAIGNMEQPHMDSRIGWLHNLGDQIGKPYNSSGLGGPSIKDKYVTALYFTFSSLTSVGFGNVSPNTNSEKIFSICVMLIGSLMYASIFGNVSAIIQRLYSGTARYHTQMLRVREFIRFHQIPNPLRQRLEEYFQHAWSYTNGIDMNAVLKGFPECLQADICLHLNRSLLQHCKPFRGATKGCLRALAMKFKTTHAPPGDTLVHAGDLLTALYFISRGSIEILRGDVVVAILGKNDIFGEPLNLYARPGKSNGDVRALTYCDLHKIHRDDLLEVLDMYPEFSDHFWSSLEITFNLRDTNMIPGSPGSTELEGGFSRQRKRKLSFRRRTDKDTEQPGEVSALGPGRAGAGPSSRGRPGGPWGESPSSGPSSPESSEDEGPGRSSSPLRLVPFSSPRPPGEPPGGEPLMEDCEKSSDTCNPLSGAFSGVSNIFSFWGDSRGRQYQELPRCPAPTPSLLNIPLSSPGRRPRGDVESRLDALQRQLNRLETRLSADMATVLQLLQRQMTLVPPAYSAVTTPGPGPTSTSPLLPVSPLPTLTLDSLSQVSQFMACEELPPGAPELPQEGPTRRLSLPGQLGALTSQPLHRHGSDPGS
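Further: peak tail current of the secondary pulse compared with the same well before compound.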

Structure (SMILES)	hERG current change (%, negative = inhibition) at 10uM [%]
CN(CC(O)COCc1ccccc1F)C1CCCCC1 (stereo not shown)	-14.6
O=C(CN1CCN(C(c2ccccc2)c2ccccc2)CC1)NC(=O)NCc1ccco1	-5.1
O=C(Cc1ccc(F)cc1)N1CCC(CC2CC(c3ccc(Cl)cc3)=NO2)(C(=O)NCC2CCCCC2)CC1 (stereo not shown)	-72.3
O=C(NCCc1ccco1)c1nn(Cc2ccccc2)c(=O)c2ccccc12	10.3
O=C(CSc1ncc(-c2ccccc2)nn1)NCc1ccco1	-23.6
COc1ccc(CN2CCCC(CNC(=O)c3ccc(F)cc3)C2)c(F)c1 (stereo not shown)	-75.4
N#CCCN1CCN(C(CNS(=O)(=O)c2ccc(Cl)cc2)c2ccccc2)CC1 (stereo not shown)	-34.2
COC(=O)C1=C(c2ccc(OC)c(OC)c2)C[C@@H]2CC[C@H]1N2C(=O)N1CCC(C)CC1	5.39
N#Cc1c(-c2ccccc2)nc(SCC(=O)Nc2ccc(OC(F)(F)Cl)cc2)[nH]c1=O	28.5
CC(=O)Nc1sc2c(c1C(N)=O)CCCC2	22.8
CCC(C(=O)O)n1nc(-c2ccccc2)c2cc(Cl)ccc21 (stereo not shown)	13.8
O=C(/C=C\c1ccccc1)NCC(=O)N/N=C/c1ccc(O)cc1O	9.48
CC#CCCc1nc2ccccc2c(=O)n1N	15.9
O=C(NCCCN1CCOCC1)/C(=C/c1cccnc1)NC(=O)c1ccccc1	-25
COc1cc(OC)c(C2Nc3cccc4cccc(c34)N2)c(OC)c1	6.67
O=C(O)CCCn1cc(NC(=O)c2ccco2)cn1	26.7
COc1ccc(C(=O)NN/C(C)=C/C(=O)c2ccccc2)cc1	4.41
COc1ccccc1OCc1nc(Cc2ccc(Cl)cc2)no1	-31.4
CCC(C)(C)c1ccc(OCCCC[n+]2ccccc2)c(C(C)(C)CC)c1.[Br-]	-67.2
COc1ccc(-c2nn(-c3ccccc3)cc2CNCCN2CCOC2=O)c(F)c1	-11.9
O=C(NCc1ccccc1F)C(=O)NCC1OCCCN1S(=O)(=O)c1cccs1 (stereo not shown)	9.19
COc1ccc(C(=O)Nc2ccc(N3CCOCC3)cc2)cc1S(=O)(=O)NC1CCCC1	13.1
O=C(NCCS(=O)(=O)N1CCN(c2cccc(Cl)c2)CC1)c1cc(=O)c2ccccc2o1	5.36

Structure (SMILES)	hERG current change (%, negative = inhibition) at 10uM [%]
CN(C)CCNC(=O)c1sc2nc(-c3ccccc3)cc(C(F)(F)F)c2c1N	-57.8
O=C(COC(=O)Cc1ccccc1)Nc1ccc(SC(F)F)cc1	5.27
Cc1sc[n+](CC(=O)c2ccc(Br)cc2)c1C.[Br-]	-12.7
Cc1ccccc1NC(=O)CC1c2ccccc2CC(C)(C)N1C (stereo not shown)	4.03
CC(=O)NC1CC2CCCC(C1)N2CC(=O)N1CCCc2ccccc21 (stereo not shown)	-7.15
Cc1nc(Cl)c2oc3ccccc3c2n1	9.28
COc1c(O)cccc1[C@@H](O)C1CCN(CCc2ccc(F)cc2)CC1	-55.8
CCc1nnc(NC(=O)CN2CCN(Cc3ccc(F)cc3)CC2)s1	-13.6
Cc1ccc(S(=O)(=O)N2CCN(C(=O)c3ccc(N4CCCCC4)c([N+](=O)[O-])c3)CC2)cc1	-10.2
Cc1nn(CCC#N)c(NC(=O)c2ccccc2)c1P(=O)(Nc1ccc(Br)cc1)N1CCOCC1 (stereo not shown)	20.6
CCOc1ccc(S(=O)(=O)N2CCCCC2)cc1NC(=O)CN1C(=O)NC(C)(c2ccccc2)C1=O (stereo not shown)	-35.5
COC(=O)c1ccccc1NC(=O)N1CCN(C(=O)c2ccco2)CC1	-25
CC(=O)NNC(=O)CSc1nnc(-c2ccccc2)c(-c2ccccc2)n1	19.4
COc1ccc2oc(C(=O)NCCC(C)C)c(C)c2c1	-0.78
Cc1onc(-c2ccccc2Cl)c1C(=O)N1CCC(C)CC1	4
O=C(CCN1CCN(CCO)CC1)Nc1ccc(Br)cc1	1.76
CC1CN(C2=NC(=O)/C(=C/c3ccncc3)S2)CC(C)O1 (stereo not shown)	-14.5
C=CCN(c1ccccc1)S(=O)(=O)c1cccc(C(=O)NNC(=O)c2ccncc2)c1	-7.43
COc1cc(/C=N/O)ccc1OCc1ccc(Cl)cc1	19.6
CCCCOc1ccc(C2C(C(=O)c3cccs3)=C(O)C(=O)N2CCN2CCOCC2)cc1 (stereo not shown)	21.8
CCN(CC(=O)Nc1ccccc1Br)Cc1nc2ccccc2c(=O)[nH]1	-22.3
Cc1ccccc1-c1nc(C#N)c(NCc2ccco2)o1	-57.2
O=S(=O)(c1ccc(F)cc1)N1CCCC(c2nc(-c3ccc(F)cc3)no2)C1 (stereo not shown)	-13.9

Structure (SMILES)	hERG current change (%, negative = inhibition) at 10uM [%]
CCN(CC)CCCN1C(=O)CSC1c1ccc([N+](=O)[O-])cc1.Cl (stereo not shown)	-72.8
CC[C@@]12C(=O)N(c3cccc(F)c3)C(=O)N1[C@H](c1cccc(C)c1)[C@@H]1C(=O)N(Cc3ccccc3)C(=O)[C@@H]12	0.427
CCC(=O)N1CCc2cc(S(=O)(=O)N3CCN(C(=O)c4ccco4)CC3)ccc21	-21.8
CCC(C)(C)c1ccc(OCC(=O)N(C)C)c(C(C)(C)CC)c1	-4.24
O=c1c(Cl)c(NCC2CCCO2)cnn1C12CC3CC(CC(C3)C1)C2 (stereo not shown)	-29.3
CCN1CCN(c2ccc(S(=O)(=O)N3CCCCC3)cc2NC(=O)/C=C/c2ccc(OC(F)F)cc2)CC1	-50.2
Cc1ccc(NC(=O)CCNS(=O)(=O)c2ccccc2)c(C(=O)c2ccccc2)c1	-20.4
COc1ccc(S(=O)(=O)N2CCC(N3CCN(c4ccccc4OC)CC3)CC2)cc1	-66.5
Clc1nc(CN2CCCCC2)nc2sc3c(c12)CCC3	-33.6
CCOc1cc(/C=N/O)cc(Br)c1OCC(=O)NCc1ccccc1	1.7
COc1ccccc1C1Nc2cccc3cccc(c23)N1	-50.7
COCCCn1c(N)c(C(=O)NCc2ccco2)c2nc3ccccc3nc21	4.53
C=CCN1C(=O)C(Cc2ccc(OC)cc2)S/C1=N\N=C\c1cccs1 (stereo not shown)	13.1
CCOc1ccc(NC(=O)C(C)Oc2ccc(C#N)cc2)cc1S(=O)(=O)N1CCCC1 (stereo not shown)	-62.1
Cn1ncc2c(Nc3cccc(C(=O)O)c3)ncnc21	6.66
COc1ccc(CNCC(=O)Nc2cc(C)nn2-c2nc(C)cc(C)n2)cc1OC	-56.8
COc1cccc(CNC(=O)CSc2ccc(-c3ccco3)nn2)c1	2.15
CC(=O)N1CCc2cc(S(=O)(=O)NCCC(=O)Nc3cccc(C)c3C)ccc21	0.058
COc1ccc(-c2cc(=O)oc3c(C)c(OCC(=O)NCCCn4ccnc4)ccc23)cc1	-63.8
Cc1ccccc1CNc1nnnn1C	12.4
CCN(CC)S(=O)(=O)c1ccc2nc(CSc3nnnn3-c3ccc(O)cc3)[nH]c2c1	-53.9
